# Values joined by “and” are separate entries in the source; they are usually repeats but may differ in a detail not shown here. Identical values can stand only once. About 83,000 compounds went through this panel and 20% of them were active in at least one assay; those are over-represented in the sample as a whole.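 Results are percent growth after 48 hours of single-concentration exposure. 100 means growth as in untreated cells, lower positive values show inhibition; negative values down to -100 show cell death.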 A number with no mark means an inactive call. Active and inactive are the calls of the source. How the source made its calls: active means growth percent below 10; inactive means the rest.
# Legend:
# Assay in all cases: NCI-60 one-dose screen, 48 h (100 = growth as untreated, 0 = no growth, -100 = all killed)
# Settings in all cases: 10 µM unless noted
# SK-MEL-2 melanoma = tested on: SK-MEL-2 melanoma
# EKVX NSCLC = tested on: EKVX NSCLC
# SN12C renal = tested on: SN12C renal
# TK-10 renal = tested on: TK-10 renal
# ACHN renal = tested on: ACHN renal
# CAKI-1 renal = tested on: CAKI-1 renal
# CCRF-CEM leukemia = tested on: CCRF-CEM leukemia
# MOLT-4 leukemia = tested on: MOLT-4 leukemia
# SR leukemia = tested on: SR leukemia
# RPMI-8226 leukemia = tested on: RPMI-8226 leukemia
# OVCAR-8 ovarian = tested on: OVCAR-8 ovarian
# OVCAR-5 ovarian = tested on: OVCAR-5 ovarian
# OVCAR-4 ovarian = tested on: OVCAR-4 ovarian
# IGROV1 ovarian = tested on: IGROV1 ovarian
# OVCAR-3 ovarian = tested on: OVCAR-3 ovarian
# HS 578T breast = tested on: HS 578T breast
# NCI/ADR-RES ovarian = tested on: NCI/ADR-RES ovarian
# A498 renal = tested on: A498 renal
# SK-OV-3 ovarian = tested on: SK-OV-3 ovarian
# UO-31 renal = tested on: UO-31 renal
SMILES,growth (SK-MEL-2 melanoma),growth (EKVX NSCLC) [%],growth (SN12C renal),growth (TK-10 renal),growth (ACHN renal),growth (CAKI-1 renal),growth (CCRF-CEM leukemia),growth (MOLT-4 leukemia),growth (SR leukemia),growth (RPMI-8226 leukemia),growth (OVCAR-8 ovarian),growth (OVCAR-5 ovarian),growth (OVCAR-4 ovarian),growth (IGROV1 ovarian),growth (OVCAR-3 ovarian),growth (HS 578T breast),growth (NCI/ADR-RES ovarian),growth (A498 renal),growth (SK-OV-3 ovarian),growth (UO-31 renal)
OCc1cccc(F)c1,2.28% (active),106,83.6%,96.5%,-0.315% (active),34.2%,103%,83.5%,71.1%,113%,85.3%,70.7%,113%,79.6%,125%,124%,76.5%,–,–,–
O=C1C(=O)c2ccccc2C(O)=C1CC=C(Cl)Cl,89.2% and 77.8%,75.8,68.8% and 66.9%,75.8% and 69.5%,52.6% and 65%,–,44% and 39.3%,20.5% and 23.4%,43.4% and 55.5%,44.7% and 41.7%,44.3%,35.3% and 87.2%,83.9% and 84.4%,42.7%,65.8% and 67.1%,82.3% and 87.2%,57.6% and 55.7%,81% and 82.9%,–,–
OC1CCCN(Cc2ccccc2)C1 (configuration not stated),115%,116,98.5%,97.4%,106%,105%,98.4%,92.5%,88.6%,90.5%,105%,108%,129%,112%,113%,118%,101%,96.2%,99.7%,–
CCNC1=CC(=O)c2ncccc2C1=O,26.9%,72.6,-32.2% (active),83.6%,59%,55.8%,76.7%,52.6%,50.9%,66.4%,51.9%,-53.7% (active),47.1%,–,1.49% (active),-15.9% (active),56%,80.8%,73.5%,–
Nc1c(Cl)cc2c(c1Br)C(=O)c1ccccc1C2=O,103%,60.2,87.3%,108%,73%,–,96.2%,87.8%,78.4%,98.3%,89.3%,98.5%,106%,71.6%,117%,–,92.4%,110%,84%,–
O=C(Nc1ccccc1)OCC(CN1CCCCC1)OC(=O)Nc1ccccc1 (configuration not stated),85.6% and 108%,82.5,77.5% and 94%,93.2% and 104%,72.9% and 92.8%,71.6% and 86%,–,64.8% and 87.9%,82.9%,90.6%,92.8% and 95.1%,105% and 96.7%,76.4% and 104%,–,91.2% and 101%,91.6%,85.6% and 96.1%,79.5% and 68.7%,89.4% and 93.8%,–
CCCC(=O)OCC(COC(=O)CCC)OC(=O)CCC,99.2%,93.7,96.9%,99.4%,108%,–,95.4%,102%,105%,98.1%,101%,102%,97.6%,–,105%,98.6%,100%,–,103%,87.3%
CC(C)(C)OC(=O)c1ccc(NCc2cc(O)ccc2O)cc1,47.7%,–,7.05% (active),2.52% (active),-67.3% (active),-36% (active),-1.62% (active),5.04% (active),3.5% (active),1.66% (active),17.2%,106%,12.3%,-14.3% (active),-83.8% (active),30.8%,23.1%,25.1%,44.6%,–
O=C(O)C1CSCN1 (configuration not stated),110% and 84.4%,–,100%,103% and 109%,101% and 97.9%,92.9% and 91.4%,–,75.9% and 106%,97.4%,106% and 105%,113% and 98.8%,118% and 88.8%,112% and 102%,–,120% and 107%,136% and 112%,108% and 87.2%,–,105% and 94.9%,81.3% and 88.6%
Clc1ccc2sc(-c3ccccc3)nc2c1,77.2%,–,95.6%,126%,89.6%,90.7%,87%,92.3%,83.1%,97%,87.9%,120%,81.5%,101%,98.6%,–,100%,92.5%,83.6%,77.6%
COC(=O)c1nc(=S)[nH]c(C(=O)OC)c1C(=O)c1ccccc1,104%,–,99.2%,113%,101%,87%,103%,112%,113%,107%,110%,106%,106%,101%,112%,99%,108%,114%,–,85.3%
COc1ccc(CCl)c(C)c1OC,104%,–,98.2%,102%,110%,101%,97.3%,104%,105%,106%,99.3%,100%,109%,104%,105%,105%,105%,89.5%,–,89.7%
C/C=C(/C(=O)NC(N)=O)C(C)C,109%,–,102%,117%,110%,104%,111%,92.3%,88.7%,113%,96.2%,116%,119%,114%,104%,–,107%,102%,–,100%
